According to the supplement of paper PMC6555819:

Key:
Assay in all cases: PBM binding z-score (relative to random genomic background probes); higher = stronger binding; sequences stand for … in GC…GCGATTGACAGCGTAGAATGAAGG
[1] = test system: RARg:RXRa (NR concentration 270 nM, RXRa partner concentration 90 nM)
Procedure, shortened: (§1)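 Binding z-scores were set against random background probes. The data came from custom Agilent 4×180K protein-binding microarrays carrying double-stranded probes with 34-nt variable regions, incubated 1 h with ligand-free nuclear receptor dimers. Partner-specific antibodies detected binding, and scanned fluorescence was regression-normalized.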

[2] = test system: RARg homodimer (NR concentration 270 nM)
Procedure, shortened: as §1

[3] = test system: RXRa DBDmut IVT, anti-RXR (DBD mutation: RXRa K156A/R161A, NR concentration 90 nM)
Procedure, shortened: as §1

[4] = test system: RXRa homodimer (NR concentration 180 nM)
Procedure, shortened: as §1

[5] = test system: THRa:RXRa (NR concentration 90 nM, RXRa partner concentration 90 nM)
Procedure, shortened: as §1

[6] = test system: THRa homodimer (NR concentration 90 nM)
Procedure, shortened: as §1

[7] = test system: VDR homodimer (NR concentration 270 nM)
Procedure, shortened: as §1

| Sequence | PBM binding z-score [1] | PBM binding z-score [2] | PBM binding z-score [3] | PBM binding z-score [4] | PBM binding z-score [5] | PBM binding z-score [6] | PBM binding z-score [7] |
| --- | --- | --- | --- | --- | --- | --- | --- |
| AGTCAAAGTTCATCTAGGTCACGTAAGATATGCT | 6.63 | 7.35 | 4.81 | 5.75 | 4.62 | 2.83 | 7.84 |
| AATAAAGGGTCATCGTAGGCCAGAGTACGCACAG | 6.49 | 6.51 | 3.4 | 6.51 | 4.49 | 0.425 | 3.62 |
| CGTCCAAGGTCTAGGTCAGTGAAAGAGACTCGAA | 1.6 | 2.4 | 0.323 | 0.486 | 1.86 | 0.936 | 0.00097 |
| CGAACTAGGTCAAGGCCAGTGAATCTCCGCACGC | 3.79 | 4.63 | 1.47 | 2.73 | 3.12 | 0.958 | 0.111 |
| TAGCCTAGGTCATGGGCCAGTGTACCACGCGAAC | 4.41 | 4.65 | 0.252 | 3.76 | 3.13 | 1.23 | 0.706 |
| CCTACTGGACCAAGGTCATTGATCAGTCAAAGCA | 3.7 | 2.94 | 1.91 | 3.39 | 3.43 | 2.69 | 3.61 |
| CTATGTAGGTCAAGGGGGTCATTCAGTTTGAAAG | 7.26 | 6.93 | 3.29 | 7.64 | 4.27 | 2.15 | 7.37 |
| TACCCTAGGTCATGGGCCAGTATACCACGCGAAC | 4.53 | 4.92 | 0.55 | 4 | 3.26 | 2.22 | 1.35 |
| CGAACTAGGTCAAAGGACATTGAAAGGCGACGTA | 4.1 | 4.34 | 1.63 | 3.33 | 2.82 | 0.495 | 0.442 |
| ACTTACGGGTCTACGAGGTTATAGCACGCGTATA | 0.863 | 0.586 | 0.937 | 1.32 | 1.83 | 0.82 | 1.55 |
| AGAATGAGGTTACCAAAGTTCAGGGAAACGCTTG | 4.44 | 3.52 | 1.62 | 4.3 | 4.02 | 0.878 | 2.32 |
| GGAACGAGGTCAAGTTGATAGCAGAGTTTGATGG | 6.84 | 7.08 | 4.6 | 7.65 | 4.27 | 2.78 | 5.11 |
| CATACAGGGTCGGCTAGGCCAGAGTAGGGACGGC | 0.866 | 1.16 | -0.309 | 0.983 | 0.966 | -0.41 | 0.745 |
| TAGCCTAGTTCATTCAGGGGCCAGTATAGAAAGC | 3.6 | 1.34 | 2.96 | 0.328 | 1.68 | -0.0964 | 2.71 |
| TATTCAGGGTCAAAGGCCAGAGTACGAATGTCGA | 6.24 | 5.27 | 3.3 | 7.75 | 3.83 | 1.25 | 3.62 |
| TGTATGAGGTTAAAGATCAGGGAACGTGGCGTCG | 2.79 | 1.99 | 1.22 | 4.35 | 2.84 | 1.01 | 1.19 |
| ACTCGGATGACAAAGGTCAGAGCTACGCCAGTGA | 4.9 | 4.66 | 0.624 | 4.83 | 2.54 | 0.0278 | 1.1 |
| ATATGTAGGTTAGGGTCAGTCAGAAAGTAGGGAA | 3.08 | 3.14 | 1.04 | 3.37 | 3.32 | 2.69 | 1.79 |
| CGTCAAAGTTCAACTGAGGTAACGTAAAGCACGC | 6.11 | 6.84 | 4.76 | 5.4 | 5.27 | 1.89 | 4.07 |
| AGTCAAAGTTTATCTAGGTAACGTAAGATATGCT | 1.12 | 1.41 | 1.93 | 0.551 | 1.6 | -0.0604 | 1.31 |

| Sequence | PBM binding z-score [1] | PBM binding z-score [2] | PBM binding z-score [3] | PBM binding z-score [4] | PBM binding z-score [5] | PBM binding z-score [6] | PBM binding z-score [7] |
| --- | --- | --- | --- | --- | --- | --- | --- |
| CCTACTGGTCCAAGGTCATTGATCAGTCAAAGCA | 3.84 | 3.4 | 2 | 3.96 | 3.59 | 3.48 | 3.1 |
| ATATGTAGGTTATCGGGTCATACAGTTTGCGCAT | 3.64 | 2.84 | 1.67 | 3.87 | 3.68 | 2.82 | 3.52 |
| TAGCCTAGGTCATGCGGGACAGTATAGTGTCGGC | 3.95 | 4.49 | 0.879 | 3.05 | 3.04 | 0.939 | 1.16 |
| ATCGAAAGGTCGACCAGGTGAGTATACACCGTTT | 4.38 | 4.1 | 1.3 | 4.37 | 3.34 | 0.391 | 1.22 |
| AAAACAGGGTCATCGTAGGCCAGAGTACGCACAG | 6 | 5.11 | 3.74 | 7.23 | 4.81 | 1.58 | 4.06 |
| AGTCAAAGTTCAGGACGAGGTAACGTTAAGCACG | 4.79 | 4.82 | 3 | 2.87 | 3.83 | 1.82 | 2.56 |
| CGTACAAGGTCAAAGGTCAGTGAAGAGATGACGG | 8.95 | 8.28 | 4.22 | 10.5 | 4.71 | 2.58 | 4.13 |
| TATACAAGGTCAAAGGCCAGAGTACGAATGTCGA | 6.25 | 6.16 | 2.92 | 6.51 | 3.86 | 2.1 | 2.78 |
| CCAGACAGGTGAGAAGGTAACTCAGCCTCGATTA | 0.555 | 0.652 | 0.16 | 0.448 | 0.425 | 0.236 | 0.403 |
| CGTCCAAGGTCATAGAGGTCAGTGAATGCCGAGT | 7.06 | 7.75 | 4.4 | 7.55 | 4.38 | 3.51 | 7.8 |
| CCTTACGGGTCAAGGTTATAGCCCGGGTGGTACG | 5.05 | 5.24 | -0.0321 | 5.76 | 3.1 | 0.694 | 1.24 |
| TCTCGGAGGACACTAAAGGTCAGAGCTCGACATC | 4.4 | 4.68 | 1.11 | 3.98 | 3.48 | 1.1 | 0.787 |
| GCTTACGGGTCCAAGGTTATAGCATGAATAGAAT | 0.631 | 0.599 | 2.18 | 0.914 | 1.34 | 0.551 | 1.97 |
| CCTACTGGGCCTAAGGTCATTGATTCCAATGCTC | 3.16 | 2.83 | 1.17 | 3.44 | 3.88 | 4.55 | 2.68 |
| TACCCTAGGTCATTCAGGGGCCAGTATAGAAAGC | 6.19 | 5.02 | 1.56 | 3.18 | 3.65 | 1.29 | 1.84 |
| TACCCTAGGTCATTGGGCCAGTATAGTACGCATC | 4.13 | 4.3 | 1.87 | 3.19 | 3.08 | 1.37 | 1.77 |
| ATCGAAAGGTCGAAGGTGAGCATACCCACCCGAA | 4.35 | 3.86 | 0.654 | 5.22 | 2.36 | 0.23 | 0.602 |
| TCTCGGAGGACACAAAGGTCAGAGCTTTCCAGAG | 4.8 | 5.32 | 0.957 | 4.32 | 3.45 | 0.913 | 2.06 |
| CCTCGGAGGACAGAAGGTCAAAGCTGTCCGCTTT | 4.94 | 4.52 | 0.948 | 4.07 | 3.2 | 0.161 | 0.867 |
| TTACCAAGGTGAACGGTCGTTGATGCACGCCTTG | 0.796 | 0.84 | -0.078 | 1.24 | 1.93 | 0.872 | -0.356 |

| Sequence | PBM binding z-score [1] | PBM binding z-score [2] | PBM binding z-score [3] | PBM binding z-score [4] | PBM binding z-score [5] | PBM binding z-score [6] | PBM binding z-score [7] |
| --- | --- | --- | --- | --- | --- | --- | --- |
| ACTTAAGGGTCAACGAGGTTATAGCACGCGTATA | 6.9 | 6.85 | 3.8 | 7.56 | 4.4 | 1.07 | 5.42 |
| TTGCCAAGGTGAAAGGTCGTTGATGCACGCCTTG | 4.33 | 2.25 | 0.468 | 5.91 | 3.3 | 0.784 | 1.34 |
| CAAACTAGGTCACAAAAGGTCAAAGTCGAATGAC | 7.42 | 8.02 | 2.52 | 7.78 | 4.76 | 2.22 | 3.98 |
| ATATGTAGGTTAGGGGTCATTCAGGTTGGTTCGC | 5.63 | 4.38 | 2.85 | 7.75 | 3.99 | 2.88 | 6.78 |
| AATACAGGGTCATCGTACGCCAGAGTACGCACAG | 5.65 | 4.81 | 3.46 | 6.92 | 3.87 | 1.73 | 4.17 |
| TTACCAAGGTGAAAGGTCGTTGCTGCACGCCTTG | 4.15 | 1.94 | 0.854 | 5.85 | 3.37 | 0.758 | 1.74 |
| CAAACTAGGTCAAGGTCTAAGTCGGTTTGTGCCA | 3.81 | 4.71 | 1.44 | 2.49 | 3.15 | 1.57 | 1.14 |
| CCGACTGGGGCAAGGTCACCATAACGCACAGCCA | 4.32 | 4.45 | 0.549 | 4.37 | 3.66 | 2.7 | 2.02 |
| AGAATGAGATTACCAAAGATCAGGGAAACGCTTG | 0.145 | 0.36 | -0.574 | 0.178 | -0.261 | -0.869 | -0.177 |
| CGTCAAAGTCCAAGGTAACGTAACAGAAAGCAGC | 0.398 | 1.1 | 1.15 | -0.0038 | 1.31 | 0.878 | 0.231 |
| TAGCCTAGGTCATTCAGGGGCCAGCATAGAAAGC | 6.31 | 4.44 | 1.98 | 2.92 | 3.55 | 0.61 | 1.44 |
| CCTACGGGGCCACGAAAGGTCATTGATTCAGTGA | 5.49 | 5.3 | 0.662 | 5.74 | 4.64 | 0.878 | 2.64 |
| AGAATGGGGTTATACGTAGATCAGGGAAGAAAGT | 2.66 | 0.984 | 2.16 | 4.17 | 2.8 | 1.53 | 1.86 |
| CGAACTAGGTCACCCAGGACAGTGAATACATTGA | 4.24 | 5.04 | 2.03 | 3.13 | 3.66 | 2.18 | 1.89 |
| TCTGCTAGGTCAACGTTGGTCAGCTAATCTGCTA | 3.78 | 4.83 | 1.06 | 2.32 | 3.21 | 0.755 | -0.37 |
| AGAATGAGGTCAAGATCAGGGAAACAGAATACAT | 6.53 | 6.24 | 4.15 | 6.66 | 4.29 | 2.98 | 3.31 |
| CGTCAAAGTTCAAGGTCACGTAACAGAAAGCAGC | 7.15 | 8.05 | 4.52 | 7.07 | 4.54 | 4.62 | 5.21 |
| ACTCGGTGGACAAAGGTCAGAGCTACGCCAGTGA | 4.58 | 4.49 | 0.0487 | 4.44 | 2.45 | -0.204 | 0.332 |
| CGTCAAACTTCAACTAAGGTAACGTAAAGCACGC | 0.289 | 0.43 | 0.617 | 0.424 | 2.4 | 1.98 | 0.47 |
| CGAACTAGGTCATTGACAGGACAGTGGATAGTAA | 4.35 | 4.34 | 2.35 | 2.59 | 2.76 | 0.809 | 1.22 |
